Source: PubChem BioAssay (Tox21)
Active and inactive are the calls of the source. Calls follow the shape of the dose curve; as a rule, active = well fitted curve in the direction sought with a large enough effect in the repeat runs; inconclusive = weak or mixed curves; inactive = flat fitted curve, though single readings scatter.

Assay: qHTS assay to test for compound auto fluorescence at 535 nm (green) in HEK293 cell free culture (AID 720682)
Details: cell-free medium, green autofluorescence 485/535 nm; series mostly up to 91.3 µM
In short: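 Read-out: 485/535 nm fluorescence intensity, calibrated against fluorescein. Medium only (DMEM + 10% FBS, no cells); test compound or DMSO vehicle added by pintool before plate reading.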

| SMILES | outcome |
| --- | --- |
| Nc1ccccc1C(=O)O | inactive |
| Nc1ccc(Br)cc1 | inactive |
| CON(C)C(=O)Nc1ccc(Cl)c(Cl)c1 | inactive |
| O=c1n(Cl)c(=O)n(Cl)c(=O)n1Cl | inactive |
| Cc1ccc([N+](=O)[O-])cc1C | inactive |
| O=S(=O)(c1ccc(Cl)cc1)c1cc(Cl)c(Cl)cc1Cl | inactive |
| CCC[CH2][Sn]([Cl])([Cl])[Cl] | inactive |
| NCC(O)c1ccc(O)cc1 (stereo not drawn) | inactive |
| Cc1ccc(N)cc1Cl | inactive |
| Cc1[nH]c(=O)n(C(C)(C)C)c(=O)c1Cl | inactive |
| CCOP(OCC)OCC | inactive |
| [O-][Cl+2]([O-])O | inactive |
| C1CC2OC2CC1C1CO1 (stereo not drawn) | inactive |
| CCc1cccc(C)c1N(C(=O)CCl)C(C)COC (stereo not drawn) | inactive |
| CN1C(=O)CN=C(c2ccccc2)c2cc(Cl)ccc21 | inactive |
| BrCCBr | inactive |
| CCC[N+](=O)[O-] | inactive |
| Cc1cc(-c2cc(C)c(N)c(C)c2)cc(C)c1N | inactive |

| SMILES | outcome |
| --- | --- |
| CCC(C)(CC)c1cc(NC(=O)c2c(OC)cccc2OC)on1 | inactive |
| C1CN2CCN1CC2 | inactive |
| CCNc1nc(NC(C)C)nc(SC)n1 | inactive |
| CC1OC(C)OC(C)O1 (stereo not drawn) | inactive |
| COc1ccc2c3c1O[C@H]1[C@@H](O)C=C[C@H]4[C@@H](C2)N(C)CC[C@@]341 | inactive |
| Cc1cccc([N+](=O)[O-])c1 | inactive |
| O=c1ccc(=O)[nH][nH]1 | inactive |
| OC(O)C(Cl)(Cl)Cl | inactive |
| CCCN(CCC)c1c([N+](=O)[O-])cc(C(F)(F)F)cc1[N+](=O)[O-] | inactive |
| CCCCOC(=O)c1ccccc1C(=O)OCCCC | inactive |
| CCC12COCN1COC2 | inactive |
| CN=C=S | inactive |
| ClCCBr | inactive |
| CC(C)OC(=O)Nc1ccccc1 | inactive |
| C[C@]12CC[C@H]3[C@@H](CC[C@@]45O[C@@H]4C(O)=C(C#N)C[C@]35C)[C@@H]1CC[C@@H]2O | inactive |
| CC(C)OC(=O)Nc1cccc(Cl)c1 | inactive |
| CC(C)NC(=O)N1CC(=O)N(c2cc(Cl)cc(Cl)c2)C1=O | inactive |
| OCCN(CCO)CCO | inactive |

Assay: qHTS assay to test for compound auto fluorescence at 590 nm (red) in HEK293 cell free culture (AID 720683)
Details: cell-free medium autofluorescence, Ex540/Em590 red; series mostly up to 91.3 µM
In short: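 Tox21 10K library compounds were pinned into cell-free DMEM with 10% FBS and fluorescence was read at excitation 540 nm. Activity is expressed as Rose Bengal sodium equivalency.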

| SMILES | outcome |
| --- | --- |
| Nc1ccccc1C(=O)O | inactive |
| Nc1ccc(Br)cc1 | inactive |
| CON(C)C(=O)Nc1ccc(Cl)c(Cl)c1 | inactive |
| O=c1n(Cl)c(=O)n(Cl)c(=O)n1Cl | inactive |
| Cc1ccc([N+](=O)[O-])cc1C | inactive |
| O=S(=O)(c1ccc(Cl)cc1)c1cc(Cl)c(Cl)cc1Cl | inactive |
| CCC[CH2][Sn]([Cl])([Cl])[Cl] | inactive |
| NCC(O)c1ccc(O)cc1 (stereo not drawn) | inactive |
| Cc1ccc(N)cc1Cl | inactive |
| Cc1[nH]c(=O)n(C(C)(C)C)c(=O)c1Cl | inactive |
| CCOP(OCC)OCC | inactive |
| [O-][Cl+2]([O-])O | inactive |
| C1CC2OC2CC1C1CO1 (stereo not drawn) | inactive |
| CCc1cccc(C)c1N(C(=O)CCl)C(C)COC (stereo not drawn) | inactive |
| CN1C(=O)CN=C(c2ccccc2)c2cc(Cl)ccc21 | inactive |
| BrCCBr | inactive |
| CCC[N+](=O)[O-] | inactive |
| Cc1cc(-c2cc(C)c(N)c(C)c2)cc(C)c1N | inactive |

| SMILES | outcome |
| --- | --- |
| CCC(C)(CC)c1cc(NC(=O)c2c(OC)cccc2OC)on1 | inactive |
| C1CN2CCN1CC2 | inactive |
| CCNc1nc(NC(C)C)nc(SC)n1 | inactive |
| CC1OC(C)OC(C)O1 (stereo not drawn) | inactive |
| COc1ccc2c3c1O[C@H]1[C@@H](O)C=C[C@H]4[C@@H](C2)N(C)CC[C@@]341 | inactive |
| Cc1cccc([N+](=O)[O-])c1 | inactive |
| O=c1ccc(=O)[nH][nH]1 | inactive |
| OC(O)C(Cl)(Cl)Cl | inactive |
| CCCN(CCC)c1c([N+](=O)[O-])cc(C(F)(F)F)cc1[N+](=O)[O-] | inactive |
| CCCCOC(=O)c1ccccc1C(=O)OCCCC | inactive |
| CCC12COCN1COC2 | inactive |
| CN=C=S | inactive |
| ClCCBr | inactive |
| CC(C)OC(=O)Nc1ccccc1 | inactive |
| C[C@]12CC[C@H]3[C@@H](CC[C@@]45O[C@@H]4C(O)=C(C#N)C[C@]35C)[C@@H]1CC[C@@H]2O | inactive |
| CC(C)OC(=O)Nc1cccc(Cl)c1 | inactive |
| CC(C)NC(=O)N1CC(=O)N(c2cc(Cl)cc(Cl)c2)C1=O | inactive |
| OCCN(CCO)CCO | inactive |

Assay: qHTS assay to test for compound auto fluorescence at 590 nm (red) in HepG2 cell free culture (AID 720684)
Details: cell-free medium autofluorescence, red 540/590 nm; series mostly up to 91.3 µM
In short: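 Measured in medium alone (MEM containing 10% FBS) following pintool addition of compound; emission at 590 nm with 540 nm excitation, referenced to Rose Bengal sodium.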

| SMILES | outcome |
| --- | --- |
| Nc1ccccc1C(=O)O | inactive |
| Nc1ccc(Br)cc1 | inactive |
| CON(C)C(=O)Nc1ccc(Cl)c(Cl)c1 | inactive |
| O=c1n(Cl)c(=O)n(Cl)c(=O)n1Cl | inactive |
| Cc1ccc([N+](=O)[O-])cc1C | inactive |
| O=S(=O)(c1ccc(Cl)cc1)c1cc(Cl)c(Cl)cc1Cl | inactive |
| CCC[CH2][Sn]([Cl])([Cl])[Cl] | inactive |
| NCC(O)c1ccc(O)cc1 (stereo not drawn) | inactive |
| Cc1ccc(N)cc1Cl | inactive |
| Cc1[nH]c(=O)n(C(C)(C)C)c(=O)c1Cl | inactive |
| CCOP(OCC)OCC | inactive |
| [O-][Cl+2]([O-])O | inactive |
| C1CC2OC2CC1C1CO1 (stereo not drawn) | inactive |
| CCc1cccc(C)c1N(C(=O)CCl)C(C)COC (stereo not drawn) | inactive |
| CN1C(=O)CN=C(c2ccccc2)c2cc(Cl)ccc21 | inactive |
| BrCCBr | inactive |
| CCC[N+](=O)[O-] | inactive |
| Cc1cc(-c2cc(C)c(N)c(C)c2)cc(C)c1N | inactive |

| SMILES | outcome |
| --- | --- |
| CCC(C)(CC)c1cc(NC(=O)c2c(OC)cccc2OC)on1 | inactive |
| C1CN2CCN1CC2 | inactive |
| CCNc1nc(NC(C)C)nc(SC)n1 | inactive |
| CC1OC(C)OC(C)O1 (stereo not drawn) | inactive |
| COc1ccc2c3c1O[C@H]1[C@@H](O)C=C[C@H]4[C@@H](C2)N(C)CC[C@@]341 | inactive |
| Cc1cccc([N+](=O)[O-])c1 | inactive |
| O=c1ccc(=O)[nH][nH]1 | inactive |
| OC(O)C(Cl)(Cl)Cl | inactive |
| CCCN(CCC)c1c([N+](=O)[O-])cc(C(F)(F)F)cc1[N+](=O)[O-] | inactive |
| CCCCOC(=O)c1ccccc1C(=O)OCCCC | inactive |
| CCC12COCN1COC2 | inactive |
| CN=C=S | inactive |
| ClCCBr | inactive |
| CC(C)OC(=O)Nc1ccccc1 | inactive |
| C[C@]12CC[C@H]3[C@@H](CC[C@@]45O[C@@H]4C(O)=C(C#N)C[C@]35C)[C@@H]1CC[C@@H]2O | inactive |
| CC(C)OC(=O)Nc1cccc(Cl)c1 | inactive |
| CC(C)NC(=O)N1CC(=O)N(c2cc(Cl)cc(Cl)c2)C1=O | inactive |
| OCCN(CCO)CCO | inactive |
